# This is a sample that favours compounds with a hit; in the whole collection about 2.2% have one here.
# HDAC3 inhib = inhibitors of human histone deacetylase 3 | O15379 | recombinant HDAC3, fluorogenic peptide/trypsin coupled, fluorescence | inhibition, % at 8.3 µM | 320,000 tested, 0.15% active | AID 2718; in the data active = inhibition above about 26%, passing the limit was not always enough
# SUMO Mot1 rescue = blocks SUMOylation pathway, rescuing yeast Mot1-301 growth; S. cerevisiae Mot1-301 growth rescue, ATP luminescence, 38.5C; percent above DMSO median, 100 means doubled; growth rescue, % at 18.8 µM; 320,000 tested, 1% active;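 active = every valid replicate shows activation above 250% relative to neutral control wells; inactive = the rest, any valid replicate at or below 250%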;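 note: OY570 slx delta 5 strain wells were the positive control but not used for scaling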
# pCIP destab = lowers stability of the mouse p/CIP coactivator protein | decrease of EGFP signal, % at 10 µM | Q05BA5 | AID 1984 | 290,000 tested, 0.01% active | F442A p/CIP-EGFP cells, EGFP fluorescence, 16 h;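 active = EGFP signal decrease of at least 30% at 10 µM or well 3 SD below plate mean, unless failing retest; inactive = the rest, including hits failing retest or dose response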
# JMJD2C inh = inhibitors of human GASC-1 (JMJD2C) demethylase. 330,000 tested, 0.069% active. inhibition, % at 2.35 µM. GST-JMJD2C(1-420) H3K9me3 demethylation, DELFIA europium. Q9H3R0;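 active = more than half of a compound's replicate wells show inhibition beyond 50%, single wells judged on their own value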;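 note: signal counts dimethyl H3K9 product captured on neutravidin plate; 0% = median of DMSO wells and 100% = 0.3 times that DMSO median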
# PHOSPHO1 inh = blocks human PHOSPHO1 phosphatase activity. Q8TCT1. recombinant PHOSPHO1, absorbance phosphatase assay. 290,000 tested, 1.1% active. inhibition, % at 13.3 µM; in the data active = inhibition above about 60%
# PvdQ inh = P. aeruginosa PvdQ acylase inhibition; 340,000 tested, 0.063% active; purified PvdQ acylase, fluorescence plate reader; inhibition, % at 10 µM; AID 488965; in the data active = inhibition above about 30%, passing the limit was not always enough;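 note: 0% = vehicle neutral wells and 100% = reference inhibitor wells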
# Yeast Mot1 SUMO = SUMO pathway inhibitors in yeast Mot1-301 growth | shares compounds with SUMO Mot1 rescue | S. cerevisiae Mot1-301 galactose growth, ATP luminescence, 24 h; -100 = growth of slx-deleted rescue strain | growth activity, percent, % at 42 µM | 2,300 tested, under 10 active;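 active = Signal drops as the depositor expects, and the fitted half-maximal dose is no more than ten times the top valid tested dose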;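 note: more negative values mean stronger growth rescue toward the control strain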
# * hit, by the source's call; i = inactive; / = not tested or not shown; + = active, no number; ! = not active in a repeat; [ ] = dose if it differs, or a comment.
SMILES,HDAC3 inhib,SUMO Mot1 rescue,pCIP destab,JMJD2C inh,PHOSPHO1 inh,PvdQ inh,Yeast Mot1 SUMO
CC(=O)NC1(c2ccccc2)CCN(CC(=O)N2CCC(C)CC2)CC1,-5,-4,-14,-9,33,9,/
O=C(COc1ccc(F)cc1Cl)Nc1cccc(S(=O)(=O)N2CCCC2)c1,/,/,/,/,/,-12,/
O=C1CC(c2ccccc2)Sc2nc3ccccc3n21 (stereo not drawn),-1,238,-3,4,16,-22,/
CC(=O)OCC(=O)[C@H]1CC[C@H]2[C@@H]3CCC4=CC(=O)CC[C@]4(C)[C@H]3CC[C@]12C,-2,10,2,-11,4,-11,/
COc1ccc2nc(NC(=O)c3cc(S(=O)(=O)N4CCOCC4)ccc3C)sc2c1,-5,529*,-16,-1,23,2,0
COc1ccc(-c2cc(C(F)(F)F)n3ncc(C(=O)O)c3n2)cc1OC,5,367*,1,-34,11,-6,0
COc1cc(/C=N/NS(=O)(=O)c2ccc3ccccc3c2)ccc1OCc1ccc(C(=O)O)cc1,/,21,11,-11,-10,-5,/
CCCCn1c2c(c(=O)n(C)c1=O)C(c1ccc(OC)cc1)N1CCCCCC1=N2 (stereo not drawn),0,+,-8,18,-14,16,0
CCc1nnc(NC(=O)CSc2ccc(-c3ccc(-n4cccn4)cc3)nn2)s1,-4,781*,/,-3,/,10,0
O=C(CSc1nccn1-c1ccccc1)NCc1ccc2c(c1)OCO2,-1,11,6,-6,33,-8,/
COc1cc(O)oc1C=Nc1ccc(C(=O)O)cc1,-5,577*,-6,-7,24,6,-2
Cc1ccc(S(=O)(=O)Nc2n[nH]nc2C(=O)NC2CCCCC2)cc1,5,517*,7,-1,46,-14,0
CN(Cc1ccc(Cl)cc1Cl)C(=O)CNC(=O)c1ccco1,-3,4,-9,0,-12,-15,/
O=C(NCc1cccnc1)Nc1ccccc1,4,564*,-28,-11,47,0,0
CCn1c(-c2cc(Br)ccc2O)n[nH]c1=S,-2,-3,/,0,/,-5,/
O=C1NC(c2cccc3ccccc23)Nc2ccccc21 (stereo not drawn),/,/,/,/,/,-12,/
COc1ccc(OC)c2nc(-c3ccc4c(c3)OCO4)ccc12,3,-7,5,-14,14,-8,/
COc1cccc(N2CCN(C3CCCC(C)C3)CC2)c1 (stereo not drawn),-3,676*,2,0,-21,-17,0
CS(=O)(=O)N(CC(=O)N1CCCCCC1)Cc1ccc(Cl)cc1,3,589*,-14,4,3,-3,0
O=C(COC(=O)C1CC(=O)N(Cc2ccccc2)C1)Nc1ccccc1F (stereo not drawn),-2,544*,-4,-2,32,-6,0[21 µM]
CC(C)(C)NC(=S)NCc1cccnc1,-3,978*,6,-6,3,-25,1
CS(=O)(=O)C1=NSC2=NC(=O)/C(=C\c3ccc(OS(=O)(=O)c4ccccc4)cc3)C(=N)N21,7,399*,-1,0,28,6,0
Cc1nc2c(-c3ccc(F)cc3)cnn2c2c1CCC2,-7,583*,9,4,30,-4,0
O=[N+]([O-])c1ccccc1OCCNCc1ccccc1,-1,-1,-8,9,8,-9,/
COc1ccc(CC(=O)NNC(=O)COc2ccc(F)cc2)cc1S(=O)(=O)N1CCOCC1,1,-11,/,5,/,-4,/
c1ccc(-c2ccc3c(c2)c2c4n3CCN=C4CCC2)cc1,6,129,-10,5,26,6,/
CN(CC(=O)Nc1ccc(Cl)c(C(F)(F)F)c1)C(=O)c1cccc2cccnc12,8,2,/,2,/,-14,/
CN1CCN(S(=O)(=O)c2ccc(Cl)s2)CC1,2,-4,0,5,-6,-9,/

# Source: PubChem BioAssay
